Results filed as inconclusive are left out. Entries that show only a call come without a potency. Active and inactive are the calls of the source. Calls follow the shape of the dose curve; as a rule, active = well fitted inhibition curve with a large enough effect; inconclusive = small, poorly fitted or top-dose-only effect; inactive = flat fitted curve, though single readings scatter.
biological target: Calcium and integrin-binding protein 1 (Homo sapiens) (UniProt Q99828); test: Primary qHTS for Identification of Calcium Integrin Binding Protein 1 (CIB1) Competitor (AID 1508620); settings: CIB1-GST / FITC-alphaIIb peptide fluorescence polarization; series mostly up to 114 µM;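 also: GST tagged CIB1 binding a fluorescein labelled alphaIIb integrin peptide tracer; top concentration of the series differs between compounds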
Sequence (Q99828 whole entry, looked up): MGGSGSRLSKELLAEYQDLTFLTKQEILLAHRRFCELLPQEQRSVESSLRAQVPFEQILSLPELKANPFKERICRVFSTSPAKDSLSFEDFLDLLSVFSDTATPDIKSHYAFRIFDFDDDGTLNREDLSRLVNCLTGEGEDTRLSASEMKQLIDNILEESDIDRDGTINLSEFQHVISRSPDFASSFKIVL
Outline: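 CIB1-GST (1 uM final) and compound incubated 15 min at room temperature before adding FITC-alphaIIb peptide tracer (100 nM final). Competition for binding read by fluorescence polarization (ex 480, em 540) after another 15 min at room temperature.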

Structure (SMILES)	Potency
Cc1ccc2nc(NC3=NC4(CCCC4)C4=C(CCCC4=O)N3)oc2c1	inactive
CN1CCN(Nc2nn3c(=O)c4ccccc4nc3s2)CC1	inactive
COc1cccc(C2C(C#N)=C(NC(=O)CCc3ccccc3)Oc3ccc4ccccc4c32)c1 (configuration not stated)	inactive
COc1ccc(NC(=O)CN2C(=O)N/C(=C\c3cccn3-c3ccc(C(=O)NC#N)cc3)C2=O)cc1	inactive
Cc1cc(C)nc(NC(=S)N2CCN(c3ccc4ccccc4c3)CC2)c1	inactive
O=C1N/C(=C\c2ccco2)C(=O)N1Cc1ccc(F)cc1	inactive
Cc1cccc([S+](=O)([O-])NC2CCN(C#N)CC2)c1	inactive
COc1cccc(C2c3c(ncn(-c4ccc(NC(C)=O)cc4)c3=N)Oc3ccc4ccccc4c32)c1 (configuration not stated)	inactive
Cc1ccc(OCCn2c(CCNC(=O)c3cccs3)nc3ccccc32)cc1	inactive
CC(C)CC(O)C(=O)Nc1cc(C(F)(F)F)ccc1Cl (configuration not stated)	inactive
CCN1CCN(C(=S)c2ccc(O)cc2)CC1	inactive
O=C(Nc1ncc(Cc2ccc(C(F)(F)F)cc2)s1)c1ccc(-c2ccccc2[N+](=O)[O-])o1	inactive
O=C(Nc1ccc(F)c(C(F)(F)F)c1)Nc1nc(-c2ccncc2)cs1	inactive
Cc1ccc(OCCn2c(CCNC(=O)c3cccc4ccccc34)nc3ccccc32)cc1	inactive
O=S1(=O)N=C(N2CCOCC2)c2ccccc21	inactive
Cc1cc2c(s1)c1cnn(Cc3cc(Cl)ccc3F)c(=O)c1n2C	inactive
Cn1cc(P(=O)(c2ccccc2)c2ccccc2)c2ccccc21	inactive
COC(=O)c1ccccc1NC(=O)c1ccc(F)cc1F	inactive
CCCCN(C)C(=O)Cn1nc(-c2ccc(C(F)(F)F)cc2)ccc1=O	inactive
CSc1ccc(-c2cncc(NC(=O)c3cccs3)c2)cc1	inactive
Cc1ccnc(NC(=S)N2CCN(c3cccc(Cl)c3Cl)CC2)c1	inactive
COc1cccc(CNc2ccc(S(=O)(=O)Nc3cccs3)cc2)c1O	inactive

Reference: PubChem BioAssay (NCATS)
